# TNAP act mid DEA: human TNAP enzyme activators, primary screen, biochemical, luminescent, intermediate phosphate acceptor level; Alkaline phosphatase, tissue-nonspecific isozyme (Homo sapiens), P05186; activation factor at 20 µM; 64,000 tested, under 10 active; AID 813, 2007; purified TNAP, CDP-star luminescence, 100 mM DEA, 30 min; stronger effect = higher value; scale: 0 levamisole-inhibited, 1 vehicle-only enzyme;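 active means activation factor of at least 2 at 20 µM, relative to controls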
# HePTP inhibitor: inhibitors of human HePTP phosphatase, primary screen, biochemical, absorbance, leukemia target | Tyrosine-protein phosphatase non-receptor type 7 (Homo sapiens), P35236 | recombinant HePTP phosphatase activity, OD absorbance | inhibition, % at 20 µM | 110,000 tested, 0.64% active; in the data active means inhibition above about 50%
# E coli RNAP: E. coli RNAP inhibitors, biochemical; DNA-directed RNA polymerase subunit beta (Escherichia coli (strain K12)), P0A8V2; E. coli RNA polymerase, fluorescence transcription assay; inhibition, %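 (tested at 10 µM)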; 62,000 tested, 0.2% active; in the data active means inhibition above about 20%
# DUSP1 inh: MKP-1 phosphatase inhibitors, primary screen, biochemical, in vitro; Dual specificity protein phosphatase 1 (Homo sapiens), P28562; recombinant MKP-1, OMFP hydrolysis fluorescence; inhibition, %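 (compounds tested at a single concentration somewhere between 10 and 100 µM)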; 65,000 tested, 0.15% active; AID 374, 2006;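 active means inhibition above about 50%, limit read from the data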
# Target sequence (P28562 whole entry, looked up): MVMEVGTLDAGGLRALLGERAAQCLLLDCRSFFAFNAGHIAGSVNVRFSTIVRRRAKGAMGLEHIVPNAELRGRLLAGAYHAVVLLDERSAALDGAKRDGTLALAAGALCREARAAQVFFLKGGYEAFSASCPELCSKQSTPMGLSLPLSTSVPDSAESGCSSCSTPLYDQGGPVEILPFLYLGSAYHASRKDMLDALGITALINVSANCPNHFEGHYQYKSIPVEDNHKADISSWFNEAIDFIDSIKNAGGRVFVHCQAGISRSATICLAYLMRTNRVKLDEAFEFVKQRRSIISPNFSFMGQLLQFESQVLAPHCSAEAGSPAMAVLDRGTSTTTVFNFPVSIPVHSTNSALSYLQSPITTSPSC
# Cdc25B block: inhibitors of Cdc25B phosphatase catalytic domain, primary screen, biochemical, OMFP fluorescence; inhibition, %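 (compounds tested at 10 µM final in the well)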; recombinant Cdc25B, OMFP fluorescence Ex485/Em525; AID 368, 2006; 65,000 tested, 0.1% active; M-phase inducer phosphatase 2 (Homo sapiens), P30305; in the data active means inhibition above about 50%
# BAP1 block: inhibitors of BAP1 deubiquitinase, primary screen, biochemical, Ub-AMC fluorescence, kinetic; AID 436, 2006; Ubiquitin carboxyl-terminal hydrolase BAP1 (Homo sapiens), Q92560; calls only at 20 µM; recombinant BAP1, Ub-AMC hydrolysis fluorescence kinetic; stronger effect = lower value; 72,000 tested, 0.48% active;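 active means activity remaining at or below 50% of control, provided the compound also passes the data quality filters; inactive means the rest, including low values that fail the filters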
# Redox H2O2 0p5DTT: redox cycling H2O2 generation, 0.5 mM DTT, dose response, artefact control, biochemical, Cdc25B catalytic domain; AID 682, 2007; 30 tested, 50% active; cell-free redox cycling H2O2 generation; EC50, µM; shares compounds with Cdc25B block; in the data active means EC50 below about 30 µM
# Redox 1 DTT: redox cycling H2O2 generation, 1 mM DTT, dose response, artefact control, biochemical, 1.0 mM DTT, Cdc25B catalytic domain; shares compounds with Cdc25B block; cell-free redox cycling H2O2 generation; EC50, µM; 30 tested, under 10 active; in the data active means EC50 below about 50 µM
# Redox cycler: redox cycling hydrogen peroxide production, dose response, artefact control, biochemical, probe assessment. shares compounds with DUSP1 inh. Redox cycling H2O2 generation, DTT, phenol red/HRP. EC50, µM. 60 tested, under 10 active; call rule not given here
# A number is an active result; n = inactive; x = no result given; + = active, no number. Only some compounds are listed: those with a hit (about 1% of all), similar ones and a draw of the others.
SMILES,TNAP act mid DEA,HePTP inhibitor,E coli RNAP,DUSP1 inh,Cdc25B block,BAP1 block,others
COc1cc(/C=C(/C#N)c2ccc(F)cc2)ccc1OCc1ccc(C(=O)O)o1,n,n,n,62,n,n,Redox cycler=n
CC1=C(/C=C/C(C)=C/C=C/C(C)=C/C(=O)O)C(C)(C)CCC1,n,n,n,56,n,x,Redox cycler=n
CC(C)(C)N1C(=O)Cc2c1nc(N)c1c(N)nc(N3CCCCC3CO)c(C#N)c21 (stereo not drawn),n,n,n,53,n,n,Redox cycler=n
CCN(CC)C(=O)c1sc(NC(=O)C2c3ccccc3Oc3ccccc32)c(C(N)=O)c1C,x,n,x,x,x,x,
COc1ccc(CCNC(=O)CSc2nnc(CNc3ccc(Cl)cc3)o2)cc1OC,n,n,n,n,n,n,
Cc1nc2c(C(=O)NCCC3=CCCCC3)c[nH]n2c(=O)c1Cl,n,n,n,54,n,n,Redox cycler=n
COc1ccc(NC(=O)c2ccc(S(=O)(=O)N3CCOCC3)cc2)c2ccccc12,x,n,x,x,x,x,
O=C(/C=C/c1cccc([N+](=O)[O-])c1)Nc1ccc2nn(-c3ccccc3)nc2c1,x,102,x,x,x,x,
COc1cccc(C(=O)N2N=C(C(F)(F)F)CC2(O)C(C)(C)C)c1 (stereo not drawn),x,n,x,x,x,x,
CCN(CC)c1ccc(/C=C2/C(=O)NN(c3ccc(C)cc3)C2=O)c(O)c1,x,61,x,x,x,x,
O=C(CCN1C(=O)/C(=C/c2cccs2)SC1=S)Nc1cccc(F)c1,x,n,x,x,x,x,
O=[N+]([O-])c1cccc(S(=O)(=O)NCc2cccnc2)c1,x,n,x,x,x,x,
O=C(COc1ccccc1)NCCCn1ccnc1,x,n,x,x,x,x,
O=C1N=c2ccccc2=C1c1sc(=O)n(-c2cccc(O)c2)c1O,x,n,x,x,x,x,
Cc1c(OC(C)C)ccc2c1oc(=O)c1ccccc12,x,n,x,x,x,x,
CCCCn1c(SCc2c(C)noc2C)nc2cc(S(N)(=O)=O)ccc21,n,n,n,n,n,n,
CC(C)Cn1c(N)c(C(=O)COC(=O)c2cc(-c3ccco3)nc3ccccc23)c(=O)n(C)c1=O,n,x,n,51,n,n,Redox cycler=n
O=c1[nH]c(Nc2ccccc2)cc2ccccc12,n,n,n,n,85,n,Redox H2O2 0p5DTT=n;Redox 1 DTT=n
O=C1N=c2ccc(Br)cc2=C1c1sc(Nc2ccc(O)cc2)nc1O,x,93,x,x,x,x,
CCOc1ccc(NC(=O)C2CC2(c2cccc(OC)c2)c2cccc(OC)c2)cc1 (stereo not drawn),x,n,x,x,x,x,
COc1ccc(Cn2nnnc2C(c2cc3cccc(C)c3[nH]c2=O)N2CCOCC2)cc1 (stereo not drawn),n,n,n,n,52,n,
O=C(O)CSc1nc2ccc([N+](=O)[O-])cc2s1,x,n,x,x,x,x,
COc1ccc(C2NCCc3c2[nH]c2ccccc32)cc1OC (stereo not drawn),x,n,x,x,x,x,
N#C/C(=C/Nc1ccc(F)cc1)c1nc(-c2ccccc2)cs1,x,n,x,x,x,x,
CCOc1ccc2noc3c2c1C(=O)c1ccccc1-3,n,n,x,65,92,n,Redox H2O2 0p5DTT=n;Redox 1 DTT=n;Redox cycler=n
SMILES,TNAP act mid DEA,HePTP inhibitor,E coli RNAP,DUSP1 inh,Cdc25B block,BAP1 block,others
CCOc1ccc(-c2cc3nc(C4CCN(C(=O)OC(C)(C)C)CC4)c(C(=O)O)cn3n2)cc1,n,n,n,64,n,x,Redox cycler=n
Cc1ccc(N=Cc2c(C(F)(F)F)[nH]n(-c3ccccc3)c2=O)cc1,x,64,x,x,x,x,
O=C(N/N=C/c1ccc([N+](=O)[O-])o1)c1ccc(O)cc1,x,102,x,x,x,x,
CCCCCCCCCCCCCCSCC(=O)O,x,x,x,x,x,+,
O=C(NC1(O)C(=O)c2ccccc2C1=O)c1ccccc1,n,n,n,62,96,n,Redox H2O2 0p5DTT=29;Redox 1 DTT=n;Redox cycler=n
COc1cc(/C=N\N2CCN(c3ccc(C)cc3)CC2)ccc1OCc1ccccc1,x,n,x,x,x,x,
CCc1cccc(C)c1NC(=O)COc1ccc(C)c(C)c1,x,n,x,x,x,x,
O=C(COc1ccc(Cl)cc1Cl)Nc1ccc2c(c1)oc1ccccc12,x,n,x,x,x,x,
O=C(OC1CCCCC1)c1ccc2c(c1)C1C=CCC1C(C(=O)O)N2 (stereo not drawn),n,x,n,52,63,x,Redox H2O2 0p5DTT=n;Redox 1 DTT=n;Redox cycler=n
CCCCn1c(SCC(=O)c2ccc(OC)cc2OC)nc2cc(S(N)(=O)=O)ccc21,n,n,n,54,n,x,Redox cycler=n
Cc1cc(NC(=O)CSc2nnc3c4ccccc4n(C)c3n2)no1,x,n,x,x,x,x,
CC(=O)c1cccc(-c2ccc(/C=C3\C(=O)NC(=O)C(C#N)=C3C)o2)c1,x,72,x,x,x,x,
N#Cc1c(N2CCCC2)nc(N)c2c(N)nc(N3CCCC3)cc12,n,x,n,76,101,n,Redox H2O2 0p5DTT=13;Redox 1 DTT=27;Redox cycler=n
O=C(c1ccccc1SCc1ccc(F)cc1)N1CCOCC1,x,n,x,x,x,x,
Cc1nonc1NC1(O)C(=O)c2ccccc2C1=O,x,n,x,x,x,x,
O=[N+]([O-])c1cccc(S(=O)(=O)NCc2ccncc2)c1,x,103,x,x,x,x,
CC(Oc1ccc(Cl)cc1Cl)C(=O)Nc1ccc2c(c1)OCO2 (stereo not drawn),x,n,x,x,x,x,
Cc1onc(-c2ccccc2Cl)c1C(=O)Nc1ccc(-n2nncc2-c2ccco2)cc1,n,n,n,n,n,x,
O=C1C2C3c4ccccc4C(c4ccccc43)C2C(=O)N1c1cc(C(F)(F)F)ccc1Cl (stereo not drawn),x,n,x,x,x,x,
O=C1Cc2ccccc2C(=O)N1CCc1ccccc1,n,n,n,n,59,n,Redox H2O2 0p5DTT=n;Redox 1 DTT=n
O=C1N=c2ccccc2=C1c1s/c(=N/N=C2/C(=O)Nc3ccccc32)n(-c2ccc(O)cc2)c1O,x,98,x,x,x,x,
Cc1cc(C)c2c(c1)=C(c1sc(N)nc1O)C(=O)N=2,x,69,x,x,x,x,
CC(=O)Nc1ccc(S(=O)(=O)Nc2cccc(Cl)c2)cc1,x,n,x,x,x,x,
Cn1c2ccccc2c2nnc(SCC(=O)NCc3ccco3)nc21,x,104,x,x,x,x,
CC1=C(C#N)c2nc(N)c(C#N)c(C)c2/C1=C\c1ccc(-c2cccc([N+](=O)[O-])c2)o1,x,n,x,x,x,x,
O=C(O)C1Nc2c(O)cccc2C2C=CCC12 (stereo not drawn),n,x,n,n,56,n,Redox H2O2 0p5DTT=n;Redox 1 DTT=n
Cc1cc(C)c(C(=O)/C(=C/c2ccccc2Cl)c2ccccc2)c(=O)[nH]1,x,n,x,x,x,x,

# From PubChem
